Phagocytosis inh: inhibitors of macrophage phagocytosis, primary screen, imaging, J774A.1 cells, IgG beads; J774A.1 macrophage IgG-bead phagocytosis; actives 0.07% (n = 110,000); inhibition, % at 5 µM;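 active = inhibition above the mean of the plate negative controls plus 5 SD, cut at about 13% in these data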;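 note: phagocytic index as fraction of beads internalized from green versus red external bead signal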
Measles CPE: compounds protecting cells from measles virus cytopathic effect, primary screen, measles RdRp inhibitor project, single point, MLSMR library, absorbance. Measles virus-infected cells, CPE protection. protection (pct of control), % at 4 µM. actives 1.5% (n = 140,000); in the data active = protection mostly above about 24%, no sharp cut-off; inactive = mostly below about 26%
sdo1 growth: growth rescue of sdo1-depleted yeast, primary screen, S. cerevisiae, bone marrow failure model. S. cerevisiae sdo1-depleted JHY4D growth rescue, OD600 30 h; active compounds read high; pdr5 snq2 efflux-pump mutant strain. z-score at 10 µM. actives 0.21% (n = 140,000). AID 817, 2007;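 active = z-score above 3 at both the 24 hr and the 30 hr optical density reads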
A number is an active result; . = inactive; / = no result given; [ ] = dose if it differs, or a comment. In the library only some 1.8% were active in any assay of this set; here they are far more common.

SMILES	Phagocytosis inh	Measles CPE	sdo1 growth
O=C(CN(C(=O)Cn1nnc(-c2cccs2)n1)c1cnc2ccccc2c1)NCC1CCCO1 (configuration not stated)	.	.	.
CC(C)CNC(=O)c1ccccc1NC(=O)c1ccc(CSc2ccccc2)cc1	/	.	.
CCCCCCS(=O)Cc1ccccc1 (configuration not stated)	.	35	.
COc1ccc(NC2CC(=O)N(CCc3ccccc3)C2=O)cc1 (configuration not stated)	/	.	.
CCN(CC)C(=O)C[n+]1cccc(C(N)=O)c1	.	.	.
CCC1CCC(c2nnc(-c3ccc(Br)cc3)o2)CC1 (configuration not stated)	/	.	.
O=C1NC(c2ccccc2)=C(c2ccccc2)C1=O	.	44.6	.
CCCNc1nc(N2CCOCC2)nc(N2CCOCC2)n1	.	.	.
O=C(CSc1nc2ccc(Cl)cc2[nH]1)NCCc1ccccc1	.	29	.
CC(C)OC(=O)c1cc2c(ccn2C)n1CC(=O)N(Cc1ccccc1)c1ccc(F)cc1	.	56	.
O=C(CSc1nc2ccc(Cl)cc2[nH]1)NCCc1ccc(Cl)cc1	.	.	.
CNc1cc(C)nc(-n2nc(C)cc2C)n1	.	.	.
CCOC(=O)N1CCN(C(=O)CSCC(=O)Nc2nc(-c3ccc(-c4ccccc4)cc3)cs2)CC1	.	44.3	.
CCn1c(=O)n(CC(=O)Nc2cc(OC)c(OC)c(OC)c2)c(=O)c2ccccc21	.	.	.
CCCNc1ncnc2nc[nH]c12	.	40	.
COc1cccc(C2=NOC(C(=O)NC(C)C)C2)c1 (configuration not stated)	.	56.9	.
O=C(CCSc1nnc(-c2ccncc2)o1)Nc1ccccc1Cl	.	30	.
COC(=O)C1=C(C)NC(=O)C1(NC(=O)CN1CCCC1=O)C(F)(F)F (configuration not stated)	/	41	.
CCOc1ccccc1CNC(=O)c1cc2occc2n1C	.	.	.
O=C(CCN1C(=O)C2C3C=CC(C3)C2C1=O)Nc1c(F)cccc1F (configuration not stated)	/	.	.
Cn1cnnc1SCC(=O)N1CCc2ccccc21	.	.	.
CC(=O)Nc1sc(C)c(C)c1C(=O)OCC(=O)Nc1cc(S(=O)(=O)N2CCCCC2)ccc1Cl	/	.	.
O=C1NC(=O)C(CC(=O)N(Cc2cccs2)C2(C(=O)NC3CCCCC3)CCCCC2)N1 (configuration not stated)	.	.	.
CC1CCN(C(=O)c2ccc(-n3cnnn3)cc2)CC1	/	40	.
CCn1nnnc1SCC(=O)N1c2ccccc2Sc2ccccc21	/	28.2	.
SMILES	Phagocytosis inh	Measles CPE	sdo1 growth
O=C(NN=C1CCCCCCC1)C(=O)NC1CCCCC1	.	.	.
Cc1c(NC(=O)/C(C#N)=C/c2cccs2)c(=O)n(-c2ccccc2)n1C	.	.	.
CSc1nc(N)nc(SCC(=O)Nc2ccc(Cl)cc2)c1C#N	/	.	.
C(=N\n1cnnc1)/C1CCCCC1	.	.	.
Cc1ccc(-n2c(SCC(=O)Nc3cccc(S(N)(=O)=O)c3)nc3ccccc32)cc1	.	.	.
O=C1CC(Cc2ccccc2)C(=O)N1CCCn1ccnc1 (configuration not stated)	.	.	.
Cc1nn(Cc2ccc(C(=O)N3N=C(C(F)F)CC3(O)C(F)F)o2)c(C)c1[N+](=O)[O-] (configuration not stated)	.	.	.
CCn1cc([N+](=O)[O-])c(C(=O)N2N=C(c3ccc(O)c(OC)c3)CC2c2ccccc2O)n1 (configuration not stated)	.	.	.
CNC(=O)/C=C/c1cccc(C(F)(F)F)c1	.	53	.
COC(=O)c1ccc(C(=O)OC)c(NC(=O)CSCc2ccccc2Br)c1	.	.	.
O=C(NNc1nc(-c2ccccc2)c2cc(Br)ccc2n1)c1ccc(S(=O)(=O)N2CCCCC2)cc1	.	47.0	.
CCOC(=O)N1CCN(C(=O)CSCc2nc(-c3ccccc3C)oc2C)CC1	.	.	.
CNc1nc(SCC(=O)OC)nc(N2CCOCC2)n1	74.2[artifact]	.	.
O/N=C/c1ccc(OCc2ccccc2)c(Cl)c1	.	.	.
CC1CCCCN1C(=O)/C(=C\c1ccccc1)c1ccccc1 (configuration not stated)	/	.	.
CN(C)c1ccnc(N(Cc2ccccc2)Cc2ccccc2)c1C#N	/	.	.
Cc1noc(C)c1COC(=O)CN(C)S(=O)(=O)c1ccc(Cl)cc1	.	.	.
CCOc1cc(C(c2c(C)[nH][nH]c2=O)c2c(C)[nH][nH]c2=O)ccc1OCc1ccc([N+](=O)[O-])cc1	.	.	.
Cc1noc(C)c1COC(=O)Cc1ccc(Cl)cc1	.	48	.
COc1ccc(NC(=O)c2cccs2)cc1	/	.	.
Cc1ccc(S(=O)(=O)NCc2ccncc2)cc1	.	.	.
C1=CCC(/C=N/n2cnnc2)CC1 (configuration not stated)	.	31.1	.

Screening results as filed in PubChem BioAssay.
